Rows were chosen to be rich in hits. Some 3.4% of all compounds tested hit in one or more screens of this group.
Ecoli rRNA inh: inhibitors of bacterial rRNA selective over humanized ribosomes; E. coli WT GFP vs humanized-ribosome RFP mutants, fluorescence, 24 h; active compounds read low; DMSO median 0, no signal -100; GFP signal change (wild-type ribosome), % (test concentration not listed); 1.6% of 350,000 active;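 active = significant combined selectivity score with lowered wild-type GFP, culture density cut under 30%, mutant RFP and density less affected; inactive = any of these conditions unmet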
PGC1a acetyl inh: modulators of PGC1a acetylation; U2OS PGC1a acetylation, AlphaScreen anti-acetyl-lysine; with virally co-expressed GCN5 acetyltransferase; inhibition, % at 15.6 µM; 0.17% of 350,000 active;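 active = every replicate shows inhibition of at least 40%; inconclusive = mean inhibition at least 40% but some replicate below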;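 note: 0% = neutral control wells and 100% = positive control wells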
EWS-Fli inh: EWS/Fli transcriptional activity inhibition. AID 651661. 0.67% of 350,000 active. A673 NR0B1-luciferase reporter, viability-normalised. inhibition, % at 12.6 µM;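 active = mean inhibition of at least 50% after viability correction, with every replicate also passing that limit; inconclusive = mean reaches 50% but only one of two replicates passes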;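 note: firefly luciferase signal divided by Alamar Blue viability fluorescence both relative to DMSO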
LGR2 antag: inhibitors of bursicon-induced Drosophila LGR2 receptor cAMP signaling; 0.35% of 380,000 active; HEK293 LGR2, CRE-luciferase, bursicon-stimulated, 4 h; AID 720647; inhibition, % at 9.99 µM;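 active = drop in luminescence signal, shown as inhibition above about 50% in the replicate tests, limit read from the data, passing the limit was not always enough; inconclusive = probably only some replicates passing the limit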;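 note: agonist challenge used bursicon conditioned medium at about half maximal strength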
SIRT5 inh: blocks human SIRT5 desuccinylation of peptide | inhibition, % at 15 µM | 1.1% of 330,000 active | Purified SirT5, succinyl-peptide AMC, trypsin-coupled fluorescence | AID 652115 | Q9NXA8; in the data active = inhibition above about 15%; inconclusive = no clear call, values can overlap the other calls
Target sequence (Q9NXA8 whole entry, looked up): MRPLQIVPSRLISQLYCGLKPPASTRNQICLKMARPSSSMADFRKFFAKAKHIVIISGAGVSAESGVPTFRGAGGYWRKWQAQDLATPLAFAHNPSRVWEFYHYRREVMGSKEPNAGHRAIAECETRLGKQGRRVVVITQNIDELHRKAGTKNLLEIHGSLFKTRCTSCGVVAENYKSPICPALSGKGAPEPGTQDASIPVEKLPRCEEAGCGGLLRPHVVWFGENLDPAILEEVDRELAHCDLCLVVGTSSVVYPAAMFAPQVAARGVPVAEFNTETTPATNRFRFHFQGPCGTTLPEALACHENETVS
PAX8 inh HTS: PAX8 transcriptional activity inhibition; RMG-I TPO-luciferase reporter, SteadyGlo, 24 h; inhibition, % at 12.6 µM; 1.2% of 360,000 active; AID 652154;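 active = mean replicate inhibition at least 60% with every replicate also reaching 60%; inconclusive = only one of the two criteria is met; inactive = mean below 60% and not all replicates reaching 60%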;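 note: luciferase light reporting Pax8 driven TPO promoter activity; plate controls were median of neutral control wells for no effect and mitoxantrone controls for full effect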
Active calls of the source: *; ? = inconclusive; · = no result shown.

SMILES | Ecoli rRNA inh | PGC1a acetyl inh | EWS-Fli inh | LGR2 antag | SIRT5 inh | PAX8 inh HTS
COc1ccc2c3c(n(C)c2c1)[C@H](CO)N(Cc1nccs1)CC31CN(C(C)=O)C1 | 4.1 | 0.9 | 6.6 | -1.1 | · | ·
CNC[C@@H]1OCCCC[C@H](C)Oc2ccc(NC(=O)c3ccccc3)cc2C(=O)N([C@H](C)CO)C[C@H]1C | 9.0 | -0.4 | -1.0 | -7.6 | -2.1 | -12.7
Cc1ccc(NS(=O)(=O)c2ccc3c(c2)N(C)CCO3)cc1 | -18.6 | · | · | 0.2 | 21.8* | 15.3
COc1cccc(/C=N/Nc2ccc(C(=O)O)cc2)c1O | -8.1 | -7.9 | -10.6 | · | 2.2 | 108.3*
O=c1c(Cl)c(Cl)cnn1Cc1nnc(-c2ccc(Cl)cc2)o1 | -19.1 | -72.9 | 17.7 | 103.9* | -1.3 | 54.6
C[C@@H]1CN([C@H](C)CO)S(=O)(=O)c2ccc(C#CC3CCCC3)cc2O[C@@H]1CN(C)C(=O)c1cccc(F)c1 | 3.9 | -10.1 | 13.9 | 4.1 | · | ·
Cc1cc(C(C)(C)C)cc(S(=O)(=O)Nc2ccc(O)c(C(=O)O)c2)c1C | · | 4.3 | · | · | · | ·
COc1ccc(C(=O)Nc2cc(C(=O)O)cc(C(=O)O)c2)cc1Cl | 11.2 | -15.2 | -2.7 | 22.9 | -2.6 | 5.3
C[C@H](CO)N1C[C@H](C)[C@@H](CN(C)C(=O)CN2CCOCC2)Oc2ncc(/C=C/c3ccccc3)cc2C1=O | 1.5 | 4.0 | -7.2 | -9.4 | -14.7 | -22.6
CO[C@H]1CN(C)C(=O)c2cc(NC(=O)NC(C)C)ccc2OC[C@@H](C)N(Cc2cncnc2)C[C@H]1C | 0.6 | -1.5 | -2.1 | -27.0 | · | -6.7
Cn1ncc2c(O/N=C(\N)c3ccc(C(F)(F)F)cc3)ncnc21 | -17.0* | ? | 68.3* | · | -6.3 | 91.5*
CCNC(=O)C[C@H]1CC[C@@H]2[C@H](COc3ccc(NC(=O)NC(C)C)cc3C(=O)N2C)O1 | 3.6 | 4.5 | 15.1 | 9.2 | -4.7 | -7.5
COc1ccc(N/C=C/C(=O)c2ccccc2)cc1 | 6.8 | · | 39.0 | 65.3* | -2.9 | -75.2
COc1ccccc1NC(=O)C/C(N)=N/OCC(=O)Nc1cccc(Cl)c1 | · | -3.4 | -3.3 | · | -0.3 | 21.4
COc1ccc(-c2c(C(F)(F)F)nn(C)c2NC(=O)c2cccnc2)cc1 | -8.8 | -3.6 | 5.3 | -6.9 | -4.4 | -10.3
O=C(C[C@H]1C[C@H]2c3cc(NS(=O)(=O)c4ccc(F)cc4)ccc3O[C@H]2[C@H](CO)O1)NCc1ccccn1 | 2.0 | · | · | · | · | ·
Cc1ccc(Nc2nc(N)c([N+](=O)[O-])c(NCc3ccco3)n2)cc1 | · | · | -29.6 | -45.1 | · | -45.7
COc1ccc(N(C)S(=O)(=O)c2cccc(C(=O)Nc3ccc(N4CCOCC4)cc3)c2)cc1 | -21.0* | -11.8 | 6.6 | -22.1 | 1.8 | 21.3
O=C(OCc1cnc(Cl)s1)c1ccccc1Cl | · | 5.1 | · | · | · | ·
COc1ccc(NC(=O)Nc2ccc3c(c2)CC(=O)N([C@H](C)CO)C[C@@H](C)[C@@H](CN(C)Cc2ccc(Oc4ccccc4)cc2)O3)cc1 | 4.1 | 1.4 | 20.7 | -8.5 | 9.0 | 102.5*
COc1ccc2c3c([nH]c2c1)[C@@H](CO)N(C(=O)c1ccc(F)cc1)CC31CCN(C)CC1 | 1.2 | · | · | · | · | ·
CC[C@H](C)[C@H](NC(N)=O)C(=O)Nc1ccc(S(=O)(=O)NC(C)C)cc1 | -22.4* | 0.0 | 17.5 | 6.3 | -2.9 | 13.9
COc1ccc2c(c1)c(CC(=O)Nc1cccc(S(N)(=O)=O)c1)c(C)n2C(=O)c1ccc(Cl)cc1 | -14.5 | -11.1 | -7.7 | 14.8 | 16.9* | 28.7
CC[C@H](C)[C@@H](C(=O)NCCCCCCCCCCC(=O)N1CCNCC1)n1cc(CCCCN=C(N)N)nn1 | -4.3 | -0.1 | -7.4 | -4.7 | -1.5 | -14.1
CNC(=O)C[C@@H]1CC[C@H]2[C@@H](COC[C@H](O)CN2C(=O)c2ccccn2)O1 | 1.1 | 1.0 | -5.7 | -4.2 | 3.4 | 3.5
COc1ccccc1OCC(=O)NCC1CCCN(C(=O)c2ccccc2C(C)=O)C1 (stereo not given) | 6.3 | 1.5 | -2.1 | 2.6 | 17.2* | ·

Source: PubChem (Broad Institute)
